Assay results reported in PubChem BioAssay (NCI).
Several values for one entry are separate records, joined by “and”; a condition that tells them apart may be missing. Identical values can stand only once. About 83,000 compounds went through this panel and 20% of them were active in at least one assay; those are over-represented in the sample as a whole.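 Single-dose data. Exposure time 48 hours. Values below 10 considered active.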 Activity calls are given as the source filed them.

Assays:
Test in all cases: NCI-60 one-dose screen, 48 h (100 = growth as untreated, 0 = no growth, -100 = all killed)
[1] = tested on: OVCAR-8 ovarian; details: 10 µM unless noted
[2] = tested on: OVCAR-5 ovarian; details: 10 µM unless noted
[3] = tested on: SK-OV-3 ovarian; details: 10 µM
[4] = tested on: IGROV1 ovarian; details: 10 µM unless noted
[5] = tested on: OVCAR-3 ovarian; details: 10 µM unless noted
[6] = tested on: HS 578T breast; details: 10 µM unless noted
[7] = tested on: NCI/ADR-RES ovarian; details: 10 µM unless noted
[8] = tested on: T-47D breast; details: 10 µM
[9] = tested on: BT-549 breast; details: 10 µM unless noted
[10] = tested on: MDA-MB-435 melanoma; details: 10 µM unless noted
[11] = tested on: SW-620 colon; details: 10 µM unless noted
[12] = tested on: MCF7 breast; details: 10 µM unless noted
[13] = tested on: HCT-116 colon; details: 10 µM unless noted
[14] = tested on: HCC-2998 colon; details: 10 µM unless noted
[15] = tested on: KM12 colon; details: 10 µM unless noted
[16] = tested on: RPMI-8226 leukemia; details: 10 µM

In the case of `CN1CCc2cccc3c2C1Cc1ccc(O)c(O)c1-3` (stereo not given), the growth [1] is reported as 89% (inactive), the growth [2] is reported as 88.3% (inactive) and the growth [3] is reported as 102% (inactive). For the same compound, the growth [4] was 76.2% (inactive), the growth [5] was 28% (inactive) and the growth [6] was 99.1% (inactive). The growth [7] was 81% (inactive), the growth [8] was 89.3% (inactive) and the growth [9] was 81.6% (inactive). The growth [10] was 98.6% (inactive), the growth [11] was 34.8% (inactive) and the growth [12] was 81.6% (inactive). For the same compound, the growth [13] was 77% (inactive), the growth [14] was 86.5% (inactive) and the growth [15] was 96.4% (inactive).
`N#CC1=C(N)OC(c2cccc([N+](=O)[O-])c2)C1(C#N)C#N` (stereo not given) was tested, and the growth [12] was -9.78% [100 µM] (active) and -88.5% [100 µM] (active).
In the case of `COC(=O)c1c2c(c(C)[n+]([O-])c1C)C(=O)C=C(NCc1ccc(Cl)cc1)C2=O`, the growth [16] is reported as -16.2% (active), the growth [1] is reported as 2.34% (active) and the growth [2] is reported as -69% (active). The growth [4] was -50.9% (active), the growth [5] was -28.6% (active) and the growth [6] was -19% (active). For the same compound, the growth [7] was -15.1% (active), the growth [8] was -33.8% (active) and the growth [9] was -23.8% (active). For the same compound, the growth [10] was -96.1% (active), the growth [11] was -17.3% (active) and the growth [12] was -63.2% (active). The growth [13] was -19.9% (active), the growth [14] was -34.6% (active) and the growth [15] was -4.32% (active).
With `Cc1sccc1C(=S)Nc1ccc(Cl)c(/C=N/OC(C)(C)C)c1` the growth [12] was -73.5% [100 µM] (active) and -46.7% [100 µM] (active).
With `C=C1CC(O)C2C(=C)C(=O)OC2C2C(C)C(=O)CC12` (stereo not given) the growth [12] was -76.9% [100 µM] (active) and -61.7% [100 µM] (active).
With `O=c1c2ncn(C3CCCCO3)c2n(-c2ccccc2)c(=S)n1-c1ccccc1` (stereo not given) the growth [12] was 43.5% [100 µM] (inactive) and 61.3% [100 µM] (inactive).
`CC12NC(=C(C#N)C#N)C(C#N)=C3NC(N)=C(C#N)C(=C31)Oc1ccccc12` (stereo not given) was tested, and the growth [12] was 17.3% [100 µM] (inactive) and -45.9% [100 µM] (active).
With `CC(O)c1cc2c(s1)C(=O)c1c(C(C)O)csc1C2=O` (stereo not given) the growth [12] was -78.4% [100 µM] (active) and -81.9% [100 µM] (active).
For `CC(C)(C)O/N=C/c1cc(NC(=S)c2ccsc2)ccc1Cl`, the growth [12] was -74.5% [100 µM] (active) and -71.7% [100 µM] (active).
With `C=C1C(=O)OC2/C=C(/C)C3(O)OC(C)(CC(OC(=O)C(C)C)C12)CC3OC(C)=O` (stereo not given) the growth [12] was -83.4% [100 µM] (active).
For `CC(=O)NC(CS/N=N/c1nc[nH]c1C(N)=O)C(=O)O` (stereo not given), the growth [12] was 28.2% [100 µM] (inactive) and 6.86% [100 µM] (active).
`N#CC1C(=O)N(c2ccccc2)NC12OC(=O)c1ccncc12` (stereo not given) was tested, and the growth [12] was 85.8% [20 µM] (inactive) and 87.1% [20 µM] (inactive).
In the case of `COc1ccc2c3c(c(=O)n(C)c2c1OC)C=CC(C)(C)O3`, the growth [12] is reported as 4.77% [100 µM] (active) and 0.153% [100 µM] (active).
`CCOc1cc2c(cc1O)/C(=N\N)C[C@@H]1[C@@H]2CC[C@]2(C)[C@@H](O)CC[C@@H]12` was tested, and the growth [12] was 20.2% [100 µM] (inactive) and -66.9% [100 µM] (active).
With `C/C(Cl)=N/OC(=O)Nc1ccc(S(N)(=O)=O)c(C)c1` the growth [12] was -72.4% [100 µM] (active) and -89.8% [100 µM] (active).
For `CC(C)C1OC23CCCCC2C(C#N)(C#N)C1(C#N)C(=N)O3` (stereo not given), the growth [12] was -20.4% [100 µM] (active).
With `CC12CCC3c4cc(Br)c(O)c(Br)c4CCC3C1CCC2O` (stereo not given) the growth [12] was 5.35% [100 µM] (active) and -48.4% [100 µM] (active).
In the case of `COc1cc2c(cc1-c1coc3cc(OCC=C(C)C)ccc3c1=O)OCO2`, the growth [12] is reported as -12% [100 µM] (active) and -54.2% [100 µM] (active).
`CC(C)=CCC/C(C)=C/CC/C(C)=C/CSc1ccc(Cl)cc1C(=O)O` was tested, and the growth [12] was -52.6% [100 µM] (active) and 17.2% [100 µM] (inactive).
In the case of `C=C1C(=O)OC2C1CC(O)/C(C)=C\CCC1(C)OC21` (stereo not given), the growth [12] is reported as 21.9% [100 µM] (inactive) and -83.3% [100 µM] (active).
In the case of `CC(=O)Nc1c(C)cc2c(nc3n2CCC3OC(C)=O)c1[N+](=O)[O-]` (stereo not given), the growth [12] is reported as 105% [100 µM] (inactive) and 101% [100 µM] (inactive).
With `COC(=O)c1ccc(CCc2cc(O)c(Br)cc2O)cc1` the growth [12] was -61.7% [100 µM] (active) and -71.7% [100 µM] (active).
For `Cc1cc(N2CCCC2)c([N+](=O)[O-])cc1[N+](=O)[O-]`, the growth [12] was 65.2% [100 µM] (inactive) and 89% [100 µM] (inactive).
`CN(C)CCNc1ccc(NCC[N+](C)(C)Cc2ccc([N+](=O)[O-])cc2)c2c1C(=O)c1ccccc1C2=O` was tested, and the growth [12] was 6.38% [25 µM] (active) and -100% [25 µM] (active).
For `CC(=O)Oc1ccc2ccc(=O)oc2c1OC(C)=O`, the growth [12] was -69.1% [100 µM] (active) and -65% [100 µM] (active).
`COc1cc(CC2c3cc(OC)c(OC)cc3CCN2C)c(Oc2cc3c(cc2OC)-c2c(O)c(OC)cc4c2C(C3)N(C)CC4)cc1OC` (stereo not given) was tested, and the growth [12] was 20.4% [100 µM] (inactive) and -77.4% [100 µM] (active).
In the case of `CCOC(=O)CCC(NC(=O)c1ccc(OCc2nc3cc(C(F)(F)F)ccc3nc2-c2ccccc2)cc1)C(=O)OCC` (stereo not given), the growth [12] is reported as 32% [100 µM] (inactive) and -53% [100 µM] (active).
In the case of `COc1cc2c(cc1O)Cc1c-2[n+](C)cc2cc(OC)c(OC)cc12`, the growth [12] is reported as 19.5% [100 µM] (inactive) and 0.687% [100 µM] (active).
In the case of `Oc1ccc(/C=C/c2cc(O)cc3c2C(c2cc(O)cc(O)c2)C(c2ccc(O)c(O)c2)O3)cc1` (stereo not given), the growth [12] is reported as -7.74% [100 µM] (active) and -48.3% [100 µM] (active).
For `CC#CC#C/C=C1\C=CC2(OC=CC2OC(C)=O)O1` (stereo not given), the growth [12] was -91.4% [100 µM] (active) and -48.8% [100 µM] (active).
For `O=c1c(-c2ccc3c(c2)OCO3)coc2c3c(ccc12)OCO3`, the growth [12] was -45% [100 µM] (active) and -62.5% [100 µM] (active).
In the case of `CC(=O)OC(C)c1cc2c(s1)C(=O)c1ccsc1C2=O` (stereo not given), the growth [12] is reported as -61.2% [100 µM] (active) and -98.9% [100 µM] (active).
In the case of `ClC(Cl)(Cl)C1CCOC1n1nnc2ccccc21` (stereo not given), the growth [12] is reported as 68.3% [100 µM] (inactive) and 0.0175% [100 µM] (active).
For `Cc1ccc(/C=N/Nc2cc(C)c3ccccc3n2)s1`, the growth [12] was -80.7% [100 µM] (active) and -40.2% [100 µM] (active).
With `CCC/C(Cl)=N\OC(=O)Nc1ccc(F)cc1` the growth [12] was -78.4% [100 µM] (active) and -69.5% [100 µM] (active).
With `CC(C)(C)N/N=C(\C(=O)Nc1ccc([N+](=O)[O-])cc1[N+](=O)[O-])c1nc2ccc([N+](=O)[O-])cc2[nH]c1=O` the growth [12] was 56.5% [100 µM] (inactive) and 7.04% [100 µM] (active).
For `Oc1ccccc1-c1n[nH]c(-c2ccccc2O)n1`, the growth [12] was -10.7% [100 µM] (active) and -76.4% [100 µM] (active).
`CC1OC(OC2C(O[C@H]3CC[C@@]4(C)C(=CC[C@H]5[C@@H]6C[C@@H]7O[C@]8(CC[C@H](C)CN8)[C@@H](C)[C@@H]7[C@@]6(C)CC[C@@H]54)C3)OC(CO)C(O)C2OC2OC(CO)C(O)C(O)C2O)C(O)C(O)C1O` (stereo not given in full) was tested, and the growth [12] was 91.3% [100 µM] (inactive) and -95.2% [100 µM] (active).
With `CC(O)c1cc2c(s1)C(=O)c1ccsc1C2=O` (stereo not given) the growth [12] was -56.8% [100 µM] (active) and -91.5% [100 µM] (active).
For `CCOc1cc2c(cc1O)C(=O)C[C@@H]1[C@@H]2CC[C@]2(C)[C@@H](O)CC[C@@H]12`, the growth [12] was 4.23% [100 µM] (active) and -100% [100 µM] (active).
With `NC(=O)c1[nH]cnc1/N=N/SCC(N)C(=O)O` (stereo not given) the growth [12] was 45.4% [100 µM] (inactive) and 15.8% [100 µM] (inactive).
`Cc1cc(-c2nc3ccccc3s2)ccc1N` was tested, and the growth [12] was 27.4% [100 µM] (inactive) and 5.42% [100 µM] (active).
